Drawing on PubChem BioAssay (EPA / NIEHS), this text covers outcome and AC50 for eleven compounds.

Several values for one entry are separate records, joined by “and”; a condition that tells them apart may be missing. Identical values can stand only once. Inconclusive results are not listed. Activity calls are given as the source filed them. The calls were made as follows: active = hit-call score of the fitted dose curve at least 0.9, where 1 is the maximum; inconclusive = response in the unintended direction; inactive = score below 0.9.

One may read the AC50 as the concentration at which the activity in the assay is half-maximal.

The assay is described as follows: CCTE_Shafer_MEA_dev_AB: CCTE's Alamar Blue Assay for Cytotoxicity in the Neural Network Formation Assay, Shafer Lab (AID 2284083).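 Also: resazurin reduction fluorescence as viability of cultured neurons; twelve days of exposure from plating with re-dosing on DIV 5 and 9.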 A digest of the protocol: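 Resazurin fluorescence, relative to DMSO, gauges viability after twelve days of exposure that began at plating of rat cortical neurons (1.5 x 10^5 cells/well, 48-well MEA); treatment renewed with full medium exchange on DIV 5 and 9.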
(Alamar Blue is a resazurin reagent that responds to reducing activity.)
`CSC(=O)c1cccc2nnsc12`: the result was inactive.
On to `Oc1ccc(C(c2ccc(O)cc2)C(Cl)(Cl)Cl)cc1`, for which the compound was classed as inactive.
On the same count and under the same terms, the result for `S=C(S)NCCNC(=S)S.[Mn+2].[S-]C([S-])=NCCN=C([S-])[S-].[Zn+2]` reads “inactive”; that for `S=C([S-])NCCNC(=S)[S-].[Mn+2]`, “inactive”.
As to `CCCN(CCC)C(=O)SCC`, the compound was classed as inactive.
`CC1(C)C(C=C(Cl)Cl)C1C(=O)OCc1cccc(Oc2ccccc2)c1` (stereo unspecified): the AC50 is 26.4 µM (active) and 14.7 µM (active).
For `CCCCC(CC)CN1C(=O)C2C3C=CC(C3)C2C1=O` (stereo unspecified), the outcome was inactive.
`Cc1nn(C)c(Oc2ccccc2)c1C=NOCc1ccc(C(=O)OC(C)(C)C)cc1`: the AC50 is 9.23 nM (active).
With `C#CCOC(=O)[C@@H](C)Oc1ccc(Oc2ncc(Cl)cc2F)cc1`, the AC50 is 10.1 nM (active).
For the compound `CCCCOCCOCCOCc1cc2c(cc1CCC)OCO2`, the compound was called inactive.
The same measure, in the same setting: then `OB(O)O`, with “inactive”.
